Compound activity from PubChem.
A selection: hits, their analogues and other compounds. The true share with any hit is near 6.2%.
AHR activator: activators of human aryl hydrocarbon receptor; AHR-responsive luciferase reporter cells, luminescence; activation, % at 5 µM; actives 2.5% (n = 320,000); in the data active = activation above about 47%
GRIN3A LBD mod: modulators (binders) of human NR3A ligand-binding domain | NR3A LBD differential scanning fluorimetry, Tm shift; 0% = protein alone, 100% = glycine-bound protein | Tm shift relative to glycine control, % at 25 µM | actives 2.5% (n = 340,000);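 active = melting temperature shift of at least 10% of the positive control shift, at one fixed dose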
Mot1-301 SUMO: blocks SUMOylation pathway, rescuing yeast Mot1-301 growth; S. cerevisiae Mot1-301 growth rescue, ATP luminescence, 38.5C; percent above DMSO median, 100 means doubled; growth rescue, % at 18.8 µM; actives 1% (n = 320,000);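 active = every valid replicate shows activation above 250% relative to neutral control wells; inactive = the rest, any valid replicate at or below 250%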
NTR1 ag: NTR1 (human) agonism. NTR1-U2OS beta-arrestin-GFP spot imaging, agonist mode. activation, % at 20 µM. actives 0.17% (n = 330,000);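 active = activation at or above 40% of the spot to cytoplasm intensity ratio, with at least 20 cells analyzed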
Target sequence (P30989 whole entry, looked up): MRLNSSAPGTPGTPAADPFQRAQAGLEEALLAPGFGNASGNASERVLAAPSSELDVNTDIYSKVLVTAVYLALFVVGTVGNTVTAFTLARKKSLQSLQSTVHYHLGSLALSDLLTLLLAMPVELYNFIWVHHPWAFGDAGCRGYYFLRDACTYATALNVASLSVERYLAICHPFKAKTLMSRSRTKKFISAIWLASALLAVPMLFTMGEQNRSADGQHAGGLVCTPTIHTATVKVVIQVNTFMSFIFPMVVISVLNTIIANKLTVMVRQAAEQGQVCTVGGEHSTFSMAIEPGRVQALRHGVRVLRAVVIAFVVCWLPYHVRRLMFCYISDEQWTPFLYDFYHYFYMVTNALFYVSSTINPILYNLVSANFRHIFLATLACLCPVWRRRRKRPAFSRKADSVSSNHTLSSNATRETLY
AI-2 QS modul: modulators of Vibrio harveyi AI-2 quorum sensing system | Vibrio harveyi JMH597 AI-2 luminescence/OD600 ratio, 9 h; active compounds read low; strain lacks LuxN and CqsS sensors; 0 = neutral-control median | AID 2094 | actives 0.4% (n = 300,000) | activity change, % at 7.5 µM; in the data active = activity change below about -75%, passing the limit was not always enough;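 also: luminescence divided by OD600 gain over 9 h not by final OD600 alone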
H9c2 protect: modulators protecting cardiomyocytes from myocardial damage; H9c2 cardiomyocytes, H2O2 injury protection, ATPLite, 2 h; protection from H2O2 cell death, % at 20 µM; actives 0.63% (n = 360,000);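 active = compounds giving at least 50% protection of heart cells from peroxide-induced death in the single-dose screen, raw or plate-pattern-corrected value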
AHR act confirm: human AHR activation, confirmation; shares compounds with AHR activator; human cells, AHR-responsive luciferase reporter, luminescence; activation, % at 9 µM; actives 87% (n = 2,300); AID 2845; in the data active = activation above about 49%;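 also: HepG2 hepatoma cells carrying a DRE-driven firefly luciferase reporter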
PXR act counter: counter-screen for AHR activators: human PXR activators. activation, % at 11.6 µM. shares compounds with AHR activator. cell-based PXR reporter, luciferase luminescence. AID 434939. actives 88% (n = 2,300); in the data active = activation above about 11%;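 also: human hepatoma DPX-2 cells expressing full-length human PXR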
Hits are given with their value; i = inactive; nt = not tested or not shown.

SMILES | AHR activator | GRIN3A LBD mod | Mot1-301 SUMO | NTR1 ag | AI-2 QS modul | H9c2 protect | AHR act confirm | PXR act counter
CCC(=O)N1CCC1(C)C(=O)Nc1ccc(C)c(C)c1 (stereo not given) | nt | nt | nt | nt | nt | i | nt | nt
Cc1cc(NC(=O)CSc2nc3c(sc4ccccc43)c(=O)n2CCCN2CCOCC2)n[nH]1 | i | i | i | i | i | i | nt | nt
O=C(Nc1cccc(-c2cn3ccsc3n2)c1)c1ccccc1 | 82 | 21 | i | i | i | i | 72 | 14
Nn1c(SCCOc2ccc(Cl)cc2)nnc1-c1cccnc1 | 91.0 | i | i | i | i | i | 124.6 | 21.9
Cc1ccc2nc(SCC(=O)c3ccc(Cl)s3)[nH]c2c1 | 86.0 | i | i | i | i | i | i | 45.8
Clc1ccccc1CSc1nnc(-c2ccncc2)o1 | i | i | i | i | i | i | nt | nt
COc1ccc(NC(=O)c2sccc2-n2cccc2)cc1 | i | i | i | i | i | i | nt | nt
O=C(NCc1ccc(F)cc1)c1[nH]c(C(F)(F)F)nc1-c1ccccc1 | nt | nt | nt | nt | nt | i | nt | nt
Cc1cc(C)n2nc(SCC(=O)N3CCCC(C)C3)nc2n1 (stereo not given) | i | i | i | i | nt | i | nt | nt
NNC(=O)c1ccccc1-n1cccc1 | 121 | i | nt | i | i | i | i | i
CCn1c(-c2sc(-c3ccccc3)nc2C)n[nH]c1=S | 81 | i | i | i | i | i | 119 | 19
Cc1cc(C(=O)Nn2c(-c3ccc(Br)cc3)nc3ccccc3c2=O)ccc1[N+](=O)[O-] | 83.5 | i | i | i | i | i | 47.5 | 48.9
Cc1cc(C)cc(NC(=O)NCc2c(-c3ccccc3)noc2C)c1 | i | i | i | i | i | i | nt | nt
CC(=O)c1cc(O)c2ccccc2c1O | 90 | i | i | i | i | i | 118 | i
COc1ccccc1NC(=O)c1cccs1 | i | i | i | i | i | i | nt | nt
CCCNC(=O)Cn1c(=O)/c(=C/c2ccc(-c3ccc([N+](=O)[O-])cc3)o2)s/c1=C\C(=O)C(C)(C)C | nt | i | nt | nt | nt | i | nt | nt
CSCc1c(C(=O)Nc2ccc3c(c2)OCO3)oc2ccccc12 | 92 | i | i | i | i | i | 109 | 45
O=C(Nc1cc(Cl)ccc1Cl)c1ccc(-c2ccccc2)cc1 | 87.4 | i | i | i | i | i | 90.3 | 28.7
Cc1ccc(OC(F)F)c(NC(=O)Nc2ccc3c(c2)OCO3)c1 | 82 | i | i | i | i | i | 75 | 47
CCOC(=O)c1c(N/N=C/c2ccncc2)n[nH]c1C | 97 | i | i | i | i | i | 66 | 15
C/C(=N\NC(=S)Nc1cccc(C)c1)c1ccccc1 | 84 | i | i | i | i | i | 111 | 42
COc1ccccc1Nc1nc(N)nc(CN2CCOCC2)n1 | i | i | i | i | i | i | nt | nt
CC(C)(C)OC(=O)C[C@H]1C/C=C\C[C@H](CC(=O)N(CCO)Cc2ccccc2)C(=O)N[C@H](C(C)(C)C)COC1=O | i | i | i | i | nt | i | nt | nt
CCCOc1ccc(/C=N/Nc2ccccc2[N+](=O)[O-])c(O)c1 | i | i | i | i | i | i | nt | nt
CNc1cncc(-c2ccc(OCCCN(C)C)nc2)n1 | nt | nt | nt | nt | nt | i | nt | nt
SMILES | AHR activator | GRIN3A LBD mod | Mot1-301 SUMO | NTR1 ag | AI-2 QS modul | H9c2 protect | AHR act confirm | PXR act counter
COc1ccc(-c2nc3ncccc3o2)cc1NC(=O)c1cccs1 | 81 | i | i | i | i | i | i | 30
CCCC(=O)N1CCC1(C)C(=O)Nc1ccc2c(c1)CCN2C(C)=O (stereo not given) | nt | nt | nt | nt | nt | i | nt | nt
COc1ccc(C#Cc2ccc3c(c2)c(=O)c2ccccc2n3C)cc1 | 91 | 12 | i | i | i | i | 103 | 14
NS(=O)(=O)c1ccc(NC(=O)COC(=O)c2ccc(Cl)cc2[N+](=O)[O-])cc1 | i | i | i | i | i | i | nt | nt
CCOC(=O)N/N=C/c1cn(CCCOc2ccccc2)c2ccccc12 | 105 | i | i | i | i | i | 85 | 34
CC(C)CSc1nnc2c(n1)[nH]c1ccccc12 | i | i | i | i | i | i | nt | nt
Cc1ccc(-c2nc3cccnc3s2)cc1NS(=O)(=O)c1ccc2c(c1)CCCC2 | 92.9 | i | i | i | i | i | 56.5 | 154.3
Cc1nn(-c2ccc(Cl)cc2)c2[nH]c(=O)c(CNCc3ccc4c(c3)OCO4)cc12 | 88.4 | i | i | i | i | i | 82.9 | 36.3
CCOC(=O)c1c(NC(=O)CSc2n[nH]c(-c3ccco3)n2)sc(C)c1C | i | i | i | i | i | i | nt | nt
OC(c1ccc(F)cc1)c1ncc(-c2ccc3ccccc3c2)[nH]1 (stereo not given) | nt | nt | nt | nt | nt | i | nt | nt
O=c1c2ccccc2nc(-c2ccco2)n1CCCn1ccnc1 | 83.2 | i | i | i | i | i | 103.0 | 23.1
CN1CCc2c(sc(NC(=O)c3cc(Cl)sc3Cl)c2C(N)=O)C1 | i | i | i | i | i | i | nt | nt
c1ccc(-c2nc(NCc3ccco3)c3oc4ccccc4c3n2)cc1 | 88 | i | i | i | i | i | 105 | 35
COc1ccccc1N(C)S(=O)(=O)c1ccc(C)c(C(=O)Nc2nccs2)c1 | i | i | i | i | i | i | nt | nt
CCC(CC)C(=O)N(C)c1c(C)nc2c(OCC(=O)C(C)(C)C)cccn12 | nt | nt | nt | nt | nt | i | nt | nt
CC12CCC(=O)N1C(C(=O)Nc1nc3c(F)cc(F)cc3s1)CS2 (stereo not given) | 97 | i | i | i | i | i | 79 | 151
CC(=O)c1c(C)[nH]c(C(=O)Nc2nc(-c3ccc(Cl)cc3)cs2)c1C | i | i | i | i | i | i | nt | nt
CCCc1nn(C)c(C(=O)Nc2cccc3ccccc23)c1Cl | 93 | 12 | i | i | i | i | 74 | nt
CCOC(=O)N1CCC(NC(=O)c2cccn3c(=O)c4cc(Br)ccc4nc23)CC1 | 90.3 | i | i | i | i | i | 111.0 | 18.1
CC(=O)Nc1cccc(-c2nc3ccccc3s2)c1 | 124.3 | i | i | i | i | i | 99.4 | 20.1
CN1CCSc2ccc(C(=O)Nc3ccc(Cl)cc3)cc21 | 215.1 | i | i | i | i | i | 135.3 | 70.2
CCC(=O)Nc1cccc(-c2csc(-c3ccccc3)n2)c1 | 105 | i | i | i | i | i | 85 | 21
N#C/C(=C\c1ccc(-c2ccc([N+](=O)[O-])cc2)o1)C(=O)Nc1nc(-c2cccs2)cs1 | i | i | i | i | i | i | nt | nt
Cc1cn2c(N)c(/C=C3\C=Nc4ccccc43)c(=O)nc2s1 | 110.7 | 15.8 | i | i | i | i | 115.7 | 19.8
O=C1NC(=Nc2ccccc2)/C(=C/c2ccco2)S1 | 84 | i | i | i | i | i | i | 20
COc1ccc2[nH]c(=O)c(CN(c3ccccc3)S(=O)(=O)c3ccccc3)cc2c1 | i | i | i | i | i | i | nt | nt
Cc1ccccc1-c1cc(C(=O)NCc2cccc(Br)c2)nn1CC1CC(c2cccc([N+](=O)[O-])c2)=NO1 (stereo not given) | i | i | i | i | nt | i | nt | nt
